A selection: hits, their analogues and other compounds. The true share with any hit is near 1.8%.
TrxR1 substrate = qHTS Assay for Substrates of Mammalian Selenoprotein Thioredoxin Reductase 1 (TrxR1): qHTS; AID 588456, 2011; purified TrxR1 substrate turnover, NADPH consumption readout; Thioredoxin reductase 1, cytoplasmic (Rattus norvegicus), O89049; 390,000 tested, 0.01% active; Potency, µM (titrated, usually from 114 µM); further: nearly all actives have a fitted effect of over 50% in size
Target sequence (O89049 whole entry, looked up): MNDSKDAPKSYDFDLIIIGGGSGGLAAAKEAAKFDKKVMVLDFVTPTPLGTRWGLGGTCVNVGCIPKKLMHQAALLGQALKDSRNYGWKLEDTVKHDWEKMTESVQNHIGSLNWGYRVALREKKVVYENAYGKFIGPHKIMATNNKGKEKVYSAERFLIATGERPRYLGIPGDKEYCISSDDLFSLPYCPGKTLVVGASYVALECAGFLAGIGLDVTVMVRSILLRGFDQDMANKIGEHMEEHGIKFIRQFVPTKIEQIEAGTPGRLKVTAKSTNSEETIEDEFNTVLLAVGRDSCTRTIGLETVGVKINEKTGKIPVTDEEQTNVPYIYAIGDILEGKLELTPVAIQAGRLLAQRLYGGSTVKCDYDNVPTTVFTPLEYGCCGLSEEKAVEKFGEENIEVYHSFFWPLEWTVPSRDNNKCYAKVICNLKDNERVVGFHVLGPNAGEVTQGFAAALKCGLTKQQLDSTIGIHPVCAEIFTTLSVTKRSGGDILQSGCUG
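Rat TrxR1, dispensed at 90 nM, was prereduced with 400 uM NADPH (final) for 5 min at ~22 deg C, then incubated with compound 15 min before 400 uM selenite. A first-read NADPH fluorescence drop versus no-compound background flagged substrates.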
rTrxR1 inhibitor = qHTS Assay for Inhibitors of Mammalian Selenoprotein Thioredoxin Reductase 1 (TrxR1): qHTS. recombinant rTrxR1, NADPH fluorescence consumption, selenite substrate. 390,000 tested, 1% active. Potency, µM (titrated, usually from 114 µM), actives largely listed as inhibitors. Thioredoxin reductase 1, cytoplasmic (Rattus norvegicus), O89049; further: nearly all actives have a fitted effect of over 65% in size
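Rat TrxR1 (90 nM in the dispensed reagent) was pre-reduced with 400 uM NADPH for 5 min at room temperature, then incubated with compound for 15 min. After 400 uM selenite was added, NADPH fluorescence (Ex 340/Em 450 nm) was followed for 8 min.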
VDR inh = Inhibitors of the vitamin D receptor (VDR): qHTS; Vitamin D3 receptor (Homo sapiens), P11473; 400,000 tested, 0.93% active; AID 504847, 2011; Potency, µM, hits mostly inhibitors; VDR-SRC2-3 peptide fluorescence polarization, 2 h
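Reagent solutions, kept cold and dark, are dispensed first; compounds are then pinned in at 23 nl, plates briefly spun, and incubated 2 h at ambient temperature. Inhibition of VDR–SRC2-3 peptide binding is read by fluorescence polarization.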
Vif-APOBEC3F blk = qHTS for Inhibitors of Vif-A3F Interactions: qHTS. 390,000 tested, 0.2% active. Potency, µM (doses to about 46.1 µM). HeLa A3F-eYFP + Vif (tagged APOBEC3F with the HIV-1 protein that degrades it), YFP fluorescence increase; further: nearly all actives have a fitted effect of over 65% in size
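HeLa cells stably expressing Vif plus C-terminally eYFP-tagged A3F were seeded, incubated overnight at 37 deg C, dosed with compound, incubated overnight again at 37 deg C. Yellow fluorescence (Ex 488/Em 500-530) reported blocked Vif-mediated A3F-eYFP degradation.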
Vif-A3G inh = qHTS for Inhibitors of Vif-A3G Interactions: qHTS | AID 602310, 2012 | DNA dC->dU-editing enzyme APOBEC-3G (Homo sapiens), Q9HC16 | 410,000 tested, 0.076% active | HeLa A3G-eYFP + Vif (tagged APOBEC3G with the HIV-1 protein that degrades it), YFP fluorescence, overnight | Potency, µM (highest dose often 46.1 µM), usual class: inhibitors; further: nearly all actives have a fitted effect of over 60% in size
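Read-out is eYFP fluorescence (Ex 488/Em 500-530) from Vif-expressing HeLa A3G-eYFP cells; more signal means A3G escaped Vif-mediated degradation. Cells plated overnight, compound pinned in, incubated overnight at 37 deg C.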
Large screens that a line does not name were inactive; ! = not active in a repeat. The call rests on the fitted dose curve; in most records, active means well fitted curve in the direction sought with a large enough effect; inconclusive means small, poorly fitted or top-dose-only effect, or another doubt; inactive means no such curve, though single readings can be large; an effect the other way counts as inactive or inconclusive.

CCOc1ccc(Nc2oc(-c3ccc(COc4ccc(OC)cc4)o3)nc2C#N)cc1	none
CCOC(=O)C1Nc2ccccc2C2C(O)C(O)CC12 (centres undefined)	rTrxR1 inhibitor 17.8µM, Vif-APOBEC3F blk inconclusive, Vif-A3G inh inconclusive
CCOC(=O)c1sc(N2C(=O)C(O)=C(C(=O)c3ccco3)C2c2ccc([N+](=O)[O-])cc2)nc1C (centres undefined)	VDR inh 89.1µM
O=C(CCl)N1N=C(c2ccco2)CC1c1ccco1 (centres undefined)	rTrxR1 inhibitor 2.51µM, VDR inh inconclusive
Cc1nnc(N/N=C/c2cc([N+](=O)[O-])c(N3CCC(C)CC3)cc2N2CCC(C)CC2)n1N	none
CCOc1cccc(N)c1	none
CC1CCN(c2ccc3c(c2)S(=O)(=O)c2cccc(C(=O)NCc4ccc(F)cc4)c2C3=O)CC1	Vif-APOBEC3F blk inconclusive
Cc1ccc(-c2csc3ncn(-n4c(C)ccc4C)c(=O)c23)o1	rTrxR1 inhibitor 32µM, VDR inh inconclusive
Cc1ccccc1-c1ccc2ncnc(N(C)C)c2c1	none (no result: TrxR1 substrate, rTrxR1 inhibitor, Vif-APOBEC3F blk, Vif-A3G inh)
Cn1cnc2nc(NCCO)nc(NCc3ccccc3)c21	none (no result: TrxR1 substrate, rTrxR1 inhibitor, Vif-APOBEC3F blk, Vif-A3G inh)
CCOC(=O)CCCc1sc(N)nc1-c1[nH]c(=O)[nH]c1C	rTrxR1 inhibitor 7.9µM
CCOC(=O)C1Nc2ccc(OC(F)(F)F)cc2C2C=CCC12 (centres undefined)	rTrxR1 inhibitor inconclusive, VDR inh inconclusive
O=C(CCCN1C(=O)c2cccnc2Oc2ccc(Cl)cc21)NCc1ccccc1F	none
Cc1cccn2c(=O)c3cc(C(N)=S)c(=N)n(CCCOC(C)C)c3nc12	VDR inh 25µM
O=C1C=CC(=O)N1	rTrxR1 inhibitor 2µM, VDR inh 39.8µM
Cc1ccc(/C=C/C(=O)NCC2COc3ccccc3O2)o1 (centres undefined)	rTrxR1 inhibitor 15.8µM, VDR inh inconclusive
Cc1cc(=O)oc2cc(OC(=O)c3ccco3)ccc12	rTrxR1 inhibitor 70.8µM
COc1cccc(Cn2cnc3c2c(=O)n(C)c(=O)n3C)c1	none
COc1cc(N(C)C)c(OC)cc1/C=C1\C=Cc2ccccc21	none (no result: VDR inh, Vif-APOBEC3F blk)
O=C(Nc1cccc(C(=O)OCc2cc(=O)n3c4c(sc3n2)CCCC4)c1)c1cccc(F)c1	none
O=C(N/N=C/c1ccc(-c2ccccc2[N+](=O)[O-])o1)c1cccnc1	rTrxR1 inhibitor 50µM, VDR inh inconclusive
CC1CCN(c2cc(N(C)CCO)c([N+](=O)[O-])c3nonc23)CC1	rTrxR1 inhibitor 44.7µM
Cc1ccc2nc(SC(Cc3cc(Cl)ccc3Cl)C(=O)O)[nH]c2c1 (centres undefined)	none
CCCn1c(C)cc(/C=C(\C#N)C(=O)OCC(=O)NC(=O)NCC)c1C	none
O=c1[nH]c(/C=C/c2ccccc2F)nc2ccccc12	Vif-A3G inh inconclusive
O=c1cnc2cncnc2n1Cc1ccccc1	none (no result: TrxR1 substrate, rTrxR1 inhibitor, Vif-APOBEC3F blk, Vif-A3G inh)
C=CCN1CC(C(=O)N(CCCN(C)C)C(=O)NCC)CC2c3cccc4[nH]cc(c34)CC21 (centres undefined)	none (no result: TrxR1 substrate, rTrxR1 inhibitor, Vif-APOBEC3F blk, Vif-A3G inh)
CCc1cccc(NC(=O)Cn2cc(C(=O)c3ccncc3)c(=O)c3cc(C)c(C)cc32)c1	none (no result: Vif-APOBEC3F blk, Vif-A3G inh)
Nc1cc(N)c(OCC(F)(F)F)cc1OCC(F)(F)F	rTrxR1 inhibitor 0.316µM, VDR inh inconclusive
CCCN(CCC)C(=O)CC(c1ccc(F)cc1)c1ccco1 (centres undefined)	rTrxR1 inhibitor 35µM, VDR inh inconclusive (no result: Vif-APOBEC3F blk)
COc1cccc(CNC(=O)CCc2c(C)nn(-c3ccc(N4CCOCC4)nn3)c2C)c1	none
COc1ccc(C(=O)NCCCn2ccnc2)cc1	none
Cc1ccc(/C=C/C(=O)NCCc2c[nH]c3ccccc23)o1	rTrxR1 inhibitor inconclusive
CCN(CC)c1c([N+](=O)[O-])c(=O)n(C)c2ccccc12	none
O=C(O)CN1C(=O)/C(=C\c2cc(Br)ccc2OCc2ccc(Cl)cc2)SC1=S	rTrxR1 inhibitor inconclusive, VDR inh 39.8µM
O=C(Nc1ccccc1)c1nnsc1S(=O)c1ccc(Cl)cc1 (centres undefined)	rTrxR1 inhibitor 1.26µM, VDR inh inconclusive
O=S1(=O)CCOC[C@H](c2ccccc2)N1Cc1ccc(Cl)cc1Cl	none (no result: VDR inh, Vif-APOBEC3F blk)
C=CCOC(=O)c1[nH]c2c(c1C)C(=O)CC(c1ccco1)C2 (centres undefined)	VDR inh 79µM, Vif-A3G inh inconclusive
C=CCOc1ccc(/C=C2/C(=O)ON=C2C)cc1OC	none
Cc1ccc(/C=C/C(=O)NCCc2cccc(Cl)c2)o1	rTrxR1 inhibitor inconclusive, VDR inh 79.4µM
CC(SCc1cc(=O)n2c([nH]c3ccccc32)c1C#N)C(=O)O (centres undefined)	VDR inh 79.4µM
CCOC(=O)/C=C/C(=O)OCC(=O)Nc1c(Cl)cccc1Cl	rTrxR1 inhibitor 50.1µM, VDR inh inconclusive
Cc1ccccc1-c1ccc2ncnc(N(C)Cc3ccco3)c2c1	VDR inh 31.6µM (no result: TrxR1 substrate, rTrxR1 inhibitor, Vif-APOBEC3F blk, Vif-A3G inh)
COC(=O)C1=C(C)OC(N)=C(C#N)C1c1ccccc1 (centres undefined)	none
Nc1c(C(=O)C2CC2)sc2nc(-c3cccs3)cc(C(F)(F)F)c12	Vif-APOBEC3F blk 0.631µM
O=C(/C=C/c1ccco1)c1ccccc1O	Vif-APOBEC3F blk inconclusive
CSc1nsc(/C=C/Nc2ccc(C)cc2)c1C#N	Vif-APOBEC3F blk inconclusive, Vif-A3G inh 13µM
CCSC1(SCC)N=C(N)C2(C#N)C(c3ccc(F)cc3)C12C#N (centres undefined)	rTrxR1 inhibitor 32µM, VDR inh 89µM, Vif-A3G inh inconclusive
CN1CCc2c(sc3c2C(=O)NC(c2ccc(-c4ccc(Cl)cc4)o2)N3)C1 (centres undefined)	Vif-APOBEC3F blk 28.2µM, Vif-A3G inh inconclusive
CCCCCCCCCCCCCCCC(C)C1=NCCN1 (centres undefined)	none (no result: VDR inh, Vif-APOBEC3F blk)
COc1ccc(C2Nc3ccccc3C(=O)N2Cc2ccccc2)cc1COc1ccccc1F (centres undefined)	none (no result: Vif-APOBEC3F blk)
O=C1COc2ccc(C(=O)COC(=O)c3ccco3)cc2N1	none
CCSc1nc2c(c(-c3ccc(C)o3)c1C#N)CCCC2	none

Screening data: PubChem, National Center for Advancing Translational Sciences (NCATS)
